USP1-UAF1 inh: inhibitors of human USP1/UAF1 deubiquitinase; O94782; Potency, µM (titrated, usually from 57.1 µM), without a hit: top-dose activity change, negative = inhibition, most hits filed as inhibitors; recombinant USP1/UAF1, Ub-Rhodamine cleavage fluorescence; hit rate 0.23% among 390,000; further: potency means the concentration at half of the fitted maximal effect; nearly all actives have a fitted effect of over 60% in size
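USP1/UAF1 complex (1 nM) preincubated 15 min at room temperature with compound, then Ub-Rho substrate (150 nM final) added. Kinetic fluorescence at 480/540 nm over 6 reads at 60 s intervals; 50 mM HEPES pH 7.8, 0.5 mM EDTA, 0.1 mg/ml BSA, 1 mM TCEP, 0.01% Tween-20.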
PI5P4Ka inh: blocks human PI5P4K alpha kinase activity; P48426; hit rate 1.2% among 330,000; max response, %; PI5P4Kalpha enzyme, ADP-Glo luminescence, 60 min; stronger effect = lower value; active means max response of -50% or lower; inconclusive means between -30% and -50%; inactive means -30% or higher; further: value at the top dose of about 77 µM
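Compounds were pin-transferred onto PI5P4Kalpha and substrate in HEPES pH 7.4 buffer with EGTA, CHAPS and 5% DMSO. ATP (5 microM final) started the reaction, which ran 60 minutes at room temperature before ADP-Glo detection.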
PLK1 PBD block: blocks phosphopeptide binding to human PLK1 polo-box domain. P53350. Plk1 PBD binding of FITC phosphopeptide, fluorescence polarization. Potency, µM, without a hit: max response, negative = inhibition, most hits filed as inhibitors. hit rate 2.8% among 360,000. AID 720504; further: potency means the concentration at half of the fitted maximal effect; series mostly up to about 57 µM; nearly all actives have a fitted effect of over 65% in size
WRN inhibitor: blocks human WRN helicase; Potency, µM (top dose mostly 114 µM), for the others: top-dose activity change, negative = inhibition, usual class: inhibitors; hit rate 0.46% among 360,000; Q14191; WRN helicase unwinding, fluorescent forked duplex, kinetic; further: potency means the concentration at half of the fitted maximal effect; nearly all actives have a fitted effect of over 55% in size
Target sequence (Q14191 whole entry, looked up): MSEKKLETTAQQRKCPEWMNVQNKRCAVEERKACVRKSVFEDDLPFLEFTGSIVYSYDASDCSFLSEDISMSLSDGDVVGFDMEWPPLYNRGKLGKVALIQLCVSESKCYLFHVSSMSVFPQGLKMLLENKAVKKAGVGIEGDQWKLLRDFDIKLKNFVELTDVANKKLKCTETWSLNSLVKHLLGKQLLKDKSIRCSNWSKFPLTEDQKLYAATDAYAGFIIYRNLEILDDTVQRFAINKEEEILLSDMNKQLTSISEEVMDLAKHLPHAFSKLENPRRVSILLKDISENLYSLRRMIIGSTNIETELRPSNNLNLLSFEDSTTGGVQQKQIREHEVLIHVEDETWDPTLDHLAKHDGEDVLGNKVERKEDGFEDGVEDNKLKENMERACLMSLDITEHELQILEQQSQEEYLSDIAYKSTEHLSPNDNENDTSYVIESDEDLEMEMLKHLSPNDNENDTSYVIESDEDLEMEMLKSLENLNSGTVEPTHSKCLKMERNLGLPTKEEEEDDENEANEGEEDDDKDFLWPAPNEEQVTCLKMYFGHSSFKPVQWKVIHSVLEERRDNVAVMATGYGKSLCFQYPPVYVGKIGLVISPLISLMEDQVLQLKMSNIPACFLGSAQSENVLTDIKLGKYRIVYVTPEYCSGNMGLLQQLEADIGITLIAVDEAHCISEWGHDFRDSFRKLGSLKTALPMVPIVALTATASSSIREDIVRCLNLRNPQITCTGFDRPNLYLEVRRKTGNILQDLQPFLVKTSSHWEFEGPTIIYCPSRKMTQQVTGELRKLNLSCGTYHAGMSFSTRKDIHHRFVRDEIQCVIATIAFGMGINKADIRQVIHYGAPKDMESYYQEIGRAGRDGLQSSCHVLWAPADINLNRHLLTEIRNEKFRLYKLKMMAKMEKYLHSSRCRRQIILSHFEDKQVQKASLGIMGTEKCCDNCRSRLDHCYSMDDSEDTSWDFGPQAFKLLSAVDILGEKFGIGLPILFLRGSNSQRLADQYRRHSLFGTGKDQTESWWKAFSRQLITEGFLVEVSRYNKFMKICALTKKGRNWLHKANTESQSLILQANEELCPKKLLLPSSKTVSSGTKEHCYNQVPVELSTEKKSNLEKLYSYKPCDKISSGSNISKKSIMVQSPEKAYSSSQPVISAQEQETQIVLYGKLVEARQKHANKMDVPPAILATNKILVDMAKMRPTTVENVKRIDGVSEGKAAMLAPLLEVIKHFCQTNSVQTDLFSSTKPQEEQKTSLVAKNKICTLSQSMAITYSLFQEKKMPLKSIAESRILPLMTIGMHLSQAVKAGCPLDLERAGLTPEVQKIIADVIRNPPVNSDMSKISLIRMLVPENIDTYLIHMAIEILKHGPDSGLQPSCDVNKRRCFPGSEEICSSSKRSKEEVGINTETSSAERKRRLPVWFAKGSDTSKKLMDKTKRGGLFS
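Kinetic fluorescence helicase assay: unwinding of a quenched forked DNA duplex (100 nM final) with 2 mM ATP final raises red fluorescence (525/598 nm). Compounds sat 15 min at room temperature with 20 nM WRN beforehand.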
USP2a inh: blocks human ubiquitin-specific protease USP2a; O75604; USP2 core, Ub-CHOP2 coupled fluorogenic reporter, 485/531; Potency, µM (series often up to 38.3 µM), for inactives: top-dose activity change, negative = inhibition, most hits filed as inhibitors; hit rate 0.01% among 330,000; AID 463254;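 further: potency means the concentration at half of the fitted maximal effect; plate controls were DMSO wells for no effect and full inhibition by NEM control for full effect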
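Cell-free coupled assay: 10nM USP2 core preincubated 30min RT with compound in Tris-HCl pH 8.0/CaCl2/CHAPS buffer, then 25nM Ub-CHOP2 and 25nM reporter substrate; fluorescence (Ex 485/Em 531) read after 60min RT, normalized to NEM inhibition, concentration-response curves fitted.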
ADP-Glo interf: interferes with ADP-Glo detection without enzyme present | shares compounds with PI5P4Ka inh | ADP-Glo detection counter-screen, luciferase luminescence, no enzyme | Potency, µM (series often up to 76.9 µM), for the others: at the top dose activity change, negative = inhibition, usual class: inhibitors | 1,100 tested, under 10 active
The depositor's hits bear a star; ? = inconclusive; · = no result given; [ ] = remark or other dose. This is a sample that favours compounds with a hit; in the whole collection about 3.3% have one here. Unless noted, the call rests on the fitted dose curve; in most records, active means well fitted curve in the direction sought with a large enough effect; inconclusive means small, poorly fitted or top-dose-only effect, or another doubt; inactive means no such curve, though single readings can be large; an effect the other way counts as inactive or inconclusive. Unless noted, on the % scale 0 is the no-effect control and ±100 the full control effect.

SMILES	USP1-UAF1 inh	PI5P4Ka inh	PLK1 PBD block	WRN inhibitor	USP2a inh	ADP-Glo interf
CSCCC(NS(=O)(=O)c1ccc2c(c1)oc(=O)n2C)C(=O)N1CCN(c2cc(Cl)ccc2C)CC1 (stereo unspecified)	2%	·	·	·	·	·
Cc1ccc(S(=O)c2ccc(NC(=O)C3CC3)cc2C#N)cc1 (stereo unspecified)	-4%	-63*	11µM*	-8%	1%	-6%
O=C(Nc1cc(S(=O)(=O)N2CCOCC2)ccc1N1CCCC1)c1ccc2c(c1)S(=O)(=O)c1ccccc1C2=O	?	-77*	4.7µM*	-27%	-1%	-11%
CC(C)(C)c1ccc(/C=N/NC(=S)NCc2ccccc2)cc1	3%	14	-4%	-14%	1%	·
COc1ccc(NC(=O)c2[nH]nc3c2CSc2ccccc2-3)c(OC)c1	-8%	·	·	·	·	·
CCCOc1ccccc1NC(=O)c1ccc(N)cc1	-15%	2	-6%	0%	1%	·
COc1ccc(C(C(=O)NC2CCCCC2)n2c(=O)c(-c3ccco3)nc3ccccc32)cc1 (stereo unspecified)	·	?	-18%	-3%	·	·
Cc1ccc(NC(=O)C2CCCN(c3ncnc4c3nc3n4CCCCC3)C2)c(Br)c1 (stereo unspecified)	0%	·	·	·	·	·
COc1ccc(-n2c(-c3ccc(Cl)cc3)cc3c2CC(C)(C)CC3=O)c(OC)c1	-14%	·	·	·	·	·
O=C(COC(=O)c1cccc(S(=O)(=O)N2CCN(c3ccccc3)CC2)c1)NCc1ccco1	-7%	-54*	-22%	?	-11%	-3%
CN1C(=O)c2ccc(NC(=O)CSc3ccccc3)cc2C1=O	-11%	6	-11%	-2%	2%	·
N=c1oc2ccc3ccccc3c2cc1C(N)=S	-5%	-60*	24µM*	0%	0%	-1%
O=C(CC1C(=O)NCCN1CC1CCCCC1)NCc1cc(F)ccc1F (stereo unspecified)	0%	-63*	3.8µM*	-34%	0%	6%
N#C/C(=C/c1ccccc1)C(=O)NCc1ccccc1	-10%	9	-10%	-5%	0%	·
Clc1ccc2nc(-c3ccco3)c(Cc3ccsc3)n2c1	·	-66*	?	-19%	·	-2%
CCN(CC)C(=O)c1[nH]cnc1C(=O)Nc1ccc(OC)cc1	-4%	0	-2%	-2%	3%	-8%
Cc1cc2oc(C(=O)Nc3ccc(S(=O)(=O)Nc4nccs4)cc3)cc(=O)c2cc1Cl	-19%	-52*	-28%	-12%[11.6 µM]	-26%	0%
O=C(COC(=O)C1CC2C=CC1C2)NCc1ccco1 (stereo unspecified)	-8%	-74*	?	?	-2%	-1%
O=c1c(O)c(-c2cccs2)oc2ccccc12	?	·	-20%	-6%	14%	·
COCCCN(C(=S)Nc1ccc(C)cc1Cl)C(C)c1ccncc1 (stereo unspecified)	-16%	0	-5%	-16%	6%	·
CCn1c(CC(=O)Nc2ccccc2F)nnc1SCC(=O)NC1CCCCC1	7%	-29	-14%	-4%[11.6 µM]	1%	-6%
Nc1nonc1C(=O)N/N=C/c1ccc(-c2ccc(Cl)c(C(=O)O)c2)o1	-20%	-24	-12%	?	1%	·
COc1ccc(S(=O)(=O)N2CCN(C(=O)C3COc4ccccc4O3)CC2)cc1 (stereo unspecified)	-10%	-74*	11µM*	50µM*	0%	4%
Oc1c(Br)cc(Br)cc1-c1nc2ccccc2s1	-6%	·	·	·	·	·
COc1cc(NC(=O)CCc2c(C)nc3nc(-c4cc(OC)cc(OC)c4)nn3c2C)cc(OC)c1	-26%	·	·	·	·	·
SMILES	USP1-UAF1 inh	PI5P4Ka inh	PLK1 PBD block	WRN inhibitor	USP2a inh	ADP-Glo interf
Cc1ccc(C)c(NC(=O)CSc2sc3c(O)cc(=O)[nH]c3c2C#N)c1	4%	-64*	-16%	-21%[57.1 µM]	3%	3%
COc1ccc(CCNc2nc(=S)[nH]c3cc(OC)c(OC)cc23)cc1OC	-8%	-5	-4%	-15%	4%	·
O=C(CCS(=O)(=O)c1ccc2c(c1)NC(=O)CS2)NCCc1ccc(Cl)cc1	-27%	-60*	17µM*	-3%	2%	0%
O=C(CCn1nnc2ccccc21)Nc1nnc(Cc2ccccc2)s1	-12%	-53*	-29%	-18%	-1%	1%
Cc1cc(NS(=O)(=O)c2ccc(NC(=O)COc3ccc(Br)cc3)cc2)nc(C)n1	-16%	-54*	2.7µM*	-9%	4%	-1%
CCCC[n+]1c(C)sc2ccc(C)cc21	-17%	-7	-13%	5%	0%	·
NC(=O)c1ccsc1NC(=O)COC(=O)c1ccccn1	-3%	-52*	-28%	-6%[11.6 µM]	0%	-3%
Cc1cc(NC(=O)CSc2sc3c(O)cc(=O)[nH]c3c2C#N)ccc1Br	?	-104*	?	-7%[11.6 µM]	2%	5%
CC(C(=O)Nc1cc([N+](=O)[O-])ccc1Cl)N1CCN(c2ccc(O)cc2)CC1 (stereo unspecified)	-5%	-66*	-11%	-4%[11.6 µM]	2%	3%
Cc1ccc(OCc2nc(-c3ccc(C(=O)N4CCN(c5ccccc5F)CC4)cc3)oc2C)cc1	-6%	·	·	·	·	·
Nc1c(C=C2C=CC(=O)C=C2)c(=O)nc2sc(CC(=O)N3CCCCC3)nn12	-4%	?	-19%	-9%	0%	·
O=C(Nc1ccccn1)c1sc2cc([N+](=O)[O-])ccc2c1Cl	-5%	-52*	2.7µM*	10%	0%	-9%
NC(=O)c1ccsc1NC(=O)COC(=O)c1cnccn1	2%	-63*	-7%	?	-5%	-3%
Cc1cccc(-c2nc3c4ccccc4nc(NCc4ccc(Cl)cc4)n3n2)c1	-17%	·	·	·	·	·
O=C(Nc1cc(S(=O)(=O)N2CCOCC2)ccc1O)c1ccc(NS(=O)(=O)c2ccc(Cl)s2)cc1	-15%	-59*	?	-17%	-3%	3%
COCc1ccc2oc(C(=O)O)cc2c1	-12%	-68*	3.4µM*	?	1%	0%
COc1cccc(N=Nc2ccc3ccccc3c2O)c1	-13%	2	-3%	9%	-1%	·
Cc1cccc(NC(=O)c2ccc3c(O)c(S(=O)(=O)c4ccccc4)c(=O)[nH]c3c2)c1C	-25%	·	·	·	·	·
CCn1c(C(=O)OC)cc2c1ccn2-c1ccc(F)cc1	?	-50*	3µM*	?	4%	-2%
O=C1CN=C(Nc2ccccc2)N1Cc1cccs1	-16%	-2	1%	7%	6%	·
CC(C)(C)c1ccc(NC(=O)C2=CC=CN3CCS(=O)(=O)N=C23)cc1	-5%	4	-2%	-10%	-1%	3%
NC(=O)c1ccccc1NC(=O)Cn1nc(Cc2cccnc2)c2ccccc2c1=O	1%	·	·	·	·	·
CCN(CC)c1ccc(-c2sc(Nc3ccccc3)n[n+]2-c2ccc(F)cc2)cc1	?	-18	32%	-12%	2%	·

Source: PubChem (National Center for Advancing Translational Sciences (NCATS))
